Experiment [1] concerns XIP peptide (Xip251-270) binding. In words: XIP fragment 251-270 binding compounds – biochemical, small-molecule microarray, fluorescence 635/667 nm, 0.1 µg/mL protein, primary screen (AID 1182). Conditions: fluorescent protein binding, 635 nm, higher = more signal, called active from +8 up or from −8 down.
Another experiment concerns XIP peptide (Xip251-270). Kind of experiment: compounds binding XIP fragment 251-270 – biochemical, small-molecule microarray, fluorescence 635/667 nm, 0.5 µg/mL protein, primary screen (AID 1183). Conditions: fluorescence 635 nm, higher = more signal.
Experiment [2] can be described thus: blood-stage malaria parasite viability loss – strain 3D7, DAPI fluorescence, 100 nL, primary screen (AID 1184).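 Also: parasites grown inside human red blood cells in medium with human serum.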 The conditions noted are these: P. falciparum 3D7 growth, 3 d, higher = more signal.
For experiment [3], the target named is Homeobox protein Hox-A13 (Mus musculus) (UniProt Q62424). Kind of experiment: disruptors of Hoxa13 oligonucleotide interaction – biochemical, fluorescence polarization, labeled oligonucleotide, primary screen (AID 1185). The conditions noted are these: Hoxa13:DNA binding, 15 min, higher = more signal, called active from +8 up or from −8 down. In general terms: In fluorescence polarisation assays a small probe gives low polarisation when free and higher when bound to something large.
Homeobox protein Hox-A13 (Mus musculus), sequence (Q62424 whole entry, looked up): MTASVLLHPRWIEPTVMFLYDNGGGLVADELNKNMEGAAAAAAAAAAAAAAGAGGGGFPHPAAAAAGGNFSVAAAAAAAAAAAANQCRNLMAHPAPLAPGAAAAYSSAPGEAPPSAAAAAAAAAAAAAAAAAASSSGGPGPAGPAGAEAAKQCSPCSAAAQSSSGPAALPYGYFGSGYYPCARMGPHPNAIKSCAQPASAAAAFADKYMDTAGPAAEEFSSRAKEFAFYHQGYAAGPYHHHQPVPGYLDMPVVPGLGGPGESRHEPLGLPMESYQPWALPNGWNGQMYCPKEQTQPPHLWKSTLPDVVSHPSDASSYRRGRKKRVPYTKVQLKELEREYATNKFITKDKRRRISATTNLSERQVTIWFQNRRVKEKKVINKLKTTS

Experiment [4] can be described thus: blockers of DNA damage checkpoint Chk1 activation – imaging, HeLa, hydroxyurea, phospho-Chk1 antibody, percent positive cells, primary screen (AID 1186). The conditions noted are these: hydroxyurea-induced phospho-Chk1 immunofluorescence imaging, higher = more signal.
Experiment [5] can be described thus: blockers of DNA damage checkpoint Chk1 activation – imaging, HeLa, hydroxyurea, phospho-Chk1 nuclear intensity, primary screen (AID 1187). The conditions noted are these: hydroxyurea-induced phospho-Chk1 immunofluorescence imaging, higher = more signal.

The structures appear in SMILES notation. Active and inactive are the calls of the source. Unless noted, no rule for the calls is given here.

Regarding `C=CCOC(=O)[C@@H]1[C@H]2C(=O)O[C@H](c3ccccc3)[C@H](c3ccccc3)N2[C@H](c2ccc(OCCOC(=O)[C@@H]3C[C@@H]4C(=O)N[C@@H](CCCC[N+](C)(C)C)C(=O)N4[C@@H]3c3cccc(OCCO)c3)cc2)[C@@]12C(=O)Nc1ccc(I)cc12`, the composite z-score in experiment [1] was 1.18 (inactive); in the experiment on XIP peptide (Xip251-270) it was 0.786. Besides, the z-score in experiment [2] is 0.0875; in experiment [3], 6.23 (inactive); in experiment [4], -0.558 (inactive); in experiment [5], 0.16 (inactive).

Consider `COCCOC(=O)N1C(=O)[C@@]2(c3cc(C#CCCO)ccc31)[C@H](C(=O)N1CCN(c3ncccn3)CC1)[C@H]1C(=O)O[C@H](c3ccccc3)[C@H](c3ccccc3)N1[C@@H]2c1ccccc1OCCO`, for which the composite z-score in experiment [1] was 0.954 (inactive); in the experiment with XIP peptide (Xip251-270) it was 0.655. Moreover, the z-score in experiment [2] is -2.28; in experiment [3] it was -1.58 (inactive); in experiment [4] it was -0.0632 (inactive); in experiment [5], 0.111 (inactive).

On to `COc1ccc(CCN2C(=O)[C@@]3(Cc4ccccc42)c2ccccc2C(=O)N(Cc2ccccc2C(F)(F)F)[C@H]3c2ccc(CO)cc2)cc1`, for which the composite z-score in experiment [1] is -0.223 (inactive); in the experiment on XIP peptide (Xip251-270), 0.146. Besides, the z-score is -1.18 in experiment [2], 0.869 (inactive) in experiment [3], -0.389 (inactive) in experiment [4] and -0.826 (inactive) in experiment [5].

As for `Cc1ccc(S[C@]2(C(=O)NC3CC3)CC(=O)N(C3Cc4ccccc4C3)[C@@H]2c2ccc(CO)cc2)cc1`, the composite z-score in experiment [1] is 0.136 (inactive); with XIP peptide (Xip251-270), 0.876. In addition, the z-score in experiment [2] was -0.275; in experiment [3], -2.74 (inactive); in experiment [4], -0.671 (inactive); in experiment [5], -0.716 (inactive).

Take `CCCCCC1=C2CNC(CCC)(C(=O)OC)C=C2C(C)C1=O` (stereo unspecified): the composite z-score in experiment [1] is 0.455 (inactive); with XIP peptide (Xip251-270), -0.0874. The z-score in experiment [2] was -0.175; in experiment [3] it was -6.92 (inactive); in experiment [4], 0.138 (inactive); in experiment [5], 0.466 (inactive).

Take `CC(C)C(=C=CC[C@@H](O)c1ccccc1OCCO)CCO`: the figures for the composite z-score (in experiment [1]; with XIP peptide (Xip251-270)) were 0.305 (inactive) and -0.161, respectively. Further, the z-score in experiment [2] is -0.637; in experiment [3], -2.91 (inactive); in experiment [4] it was -0.306 (inactive); in experiment [5] it was 0.231 (inactive).

Turning to `C[C@@H]1ON(c2cccc(C(=O)OC(C)(C)C)c2)[C@H](c2ccc(Br)cc2)[C@H]1C(=O)N1C(=O)OC[C@H]1Cc1ccccc1`, the composite z-score in experiment [1] is 0.543 (inactive); with XIP peptide (Xip251-270) it was 0.615. The z-score is -0.829 in experiment [2], -0.923 (inactive) in experiment [3], 0.0511 (inactive) in experiment [4] and 0.176 (inactive) in experiment [5].

On to `Cc1ccc(C(C)CC(O)C2C=CC3C(=O)N(C)C(=O)C3N2NC(=O)OC(C)(C)C)o1` (stereo unspecified), for which the results for the composite z-score (in experiment [1]; with XIP peptide (Xip251-270)) were 3.24 (inactive) and 0.709, respectively. Further, the z-score in experiment [2] was 0.556; in experiment [3], -3.33 (inactive); in experiment [4], -0.158 (inactive); in experiment [5], -0.168 (inactive).

As for `CC1CC/C=C\[C@H]2OC34C=CCN(Cn5nnc6ccccc65)C(=O)[C@H]3N(C(CO)C(C)C)C(=O)[C@@H]4C2C(=O)O1` (stereo partly specified), the composite z-score in experiment [1] was 0.575 (inactive); in the experiment with XIP peptide (Xip251-270), 0.212. The z-score in experiment [2] was -0.918; in experiment [3] it was -5.58 (inactive); in experiment [4], 0.822 (inactive); in experiment [5] it was 0.71 (inactive).

Turning to `CCCCN1CC=CC23O[C@@H]4C=CCOC(=O)[C@@H]4[C@H]2C(=O)N(CCCCCO)[C@@H]3C1=O` (stereo partly specified), the composite z-score in experiment [1] was -0.338 (inactive); with XIP peptide (Xip251-270), 0.0889. Besides, the z-score in experiment [2] is -0.198; in experiment [3], -3.39 (inactive); in experiment [4], -0.0035 (inactive); in experiment [5], -0.504 (inactive).

Consider `COCCOC(=O)N1C(=O)[C@@]2(c3cc(C#CC4=CCCCC4)ccc31)[C@H](C(=O)N1CCc3cc(OC)c(OC)cc3C1)[C@H]1C(=O)O[C@H](c3ccccc3)[C@H](c3ccccc3)N1[C@@H]2c1ccc(OCCO)cc1`, for which the values for the composite z-score (in experiment [1]; in the experiment with XIP peptide (Xip251-270)) were 0.173 (inactive) and 0.383, respectively. Besides, the z-score in experiment [2] was -2.09; in experiment [3], 3.59 (inactive); in experiment [4], 0.206 (inactive); in experiment [5], 0.631 (inactive).

Regarding `NCCCCCNC(=O)[C@@H]1C[C@@H]2C(=O)NCC(=O)N2[C@@H]1c1ccc(O)cc1`, the composite z-score in experiment [1] is 0.715 (inactive); with XIP peptide (Xip251-270), 0.416. Further, the z-score was 0.112 in experiment [2], -1.06 (inactive) in experiment [3], -0.44 (inactive) in experiment [4] and -0.316 (inactive) in experiment [5].

Consider `CC(=O)NCCCC[C@@H]1NC(=O)[C@@H]2C[C@H](C(=O)NCCCCCCNC(=O)CS)[C@H](c3cccc(OCCO)c3)N2C1=O`, for which the results for the composite z-score (in experiment [1]; in the experiment on XIP peptide (Xip251-270)) were 0.732 (inactive) and 0.669, respectively. Moreover, the z-score in experiment [2] was -0.523; in experiment [3], -4.5 (inactive); in experiment [4], -0.223 (inactive); in experiment [5], -0.0198 (inactive).

Consider `C=C/C=C/[C@H]1C(=C)CN([C@@H](Cc2ccccc2)C(=O)OC)[C@@H]1[C@H](O)Cc1ccccc1`, for which the values for the composite z-score (in experiment [1]; in the experiment on XIP peptide (Xip251-270)) were -0.245 (inactive) and 0.497, respectively. For the same compound, the z-score in experiment [2] is -1.2; in experiment [3] it was -1.43 (inactive); in experiment [4], -0.0246 (inactive); in experiment [5], -0.368 (inactive).

`O=C1c2ccccc2[C@](Cc2ccccc2I)(C(=O)NC2CC2)[C@H](c2ccc(CO)cc2)N1C1CCCCC1`: the figures for the composite z-score (in experiment [1]; in the experiment with XIP peptide (Xip251-270)) were 0.247 (inactive) and 0.743, respectively. Besides, the z-score in experiment [2] was -1.77; in experiment [3] it was -3.63 (inactive); in experiment [4], -0.199 (inactive); in experiment [5], -0.0711 (inactive).

Consider `Cc1ccc(S[C@]2(C(=O)NCC(C)C)CC(=O)N(Cc3cc(C(F)(F)F)cc(C(F)(F)F)c3)[C@@H]2c2ccc(CO)cc2I)cc1`, for which the composite z-score is 0.861 (inactive) in experiment [1] and 0.569 with XIP peptide (Xip251-270). Besides, the z-score is -0.433 in experiment [2], -2.28 (inactive) in experiment [3], 0.208 (inactive) in experiment [4] and 0.473 (inactive) in experiment [5].

The values are drawn from PubChem BioAssay.
